In PubChem BioAssay (NCI):
This is part of a sample that, as a whole, favours compounds with a hit. Of some 79,000 tested, about 15% had one in any assay. Active and inactive are the calls of the source. Cut-off read from the data, not from the text of the source: active = growth inhibition above about 70%; inactive = the rest.

Key:
[1] = NCI Yeast Anticancer Drug Screen. Data for the rad52 strain (AID 147);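 note: 0% = growth of vehicle-treated control cultures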; settings: S. cerevisiae rad52 mutant growth inhibition, active compounds read high
In short: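 DNA repair-defective yeast; compound exposure; growth scored against vehicle controls.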

[2] = NCI Yeast Anticancer Drug Screen. Data for the wt1 strain (AID 149);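 note: 0% = growth of vehicle-treated wt1 cultures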; settings: S. cerevisiae wt1 strain (SPY 50644) growth inhibition, active compounds read high
In short: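 Growth inhibition read against vehicle controls after compound exposure of the wt1 yeast strain.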

[3] = NCI Yeast Anticancer Drug Screen. Data for the rad50EPP+ strain (AID 151);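 note: 0% = growth of vehicle-treated control cultures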; settings: S. cerevisiae rad50 mutant strain, active compounds read high
In short: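 rad50EPP+ yeast treated with test compounds. Readout: growth vs vehicle control.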

[4] = NCI Yeast Anticancer Drug Screen. Data for the rad50 strain (AID 155);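 note: 0% = growth of vehicle-only cultures of the same strain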; settings: S. cerevisiae rad50 strain growth inhibition, active compounds read high
In short: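 Readout: growth inhibition relative to vehicle-treated cultures. Compound exposure was carried out in a genetically defined yeast strain deficient in DNA damage repair.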

[5] = NCI Yeast Anticancer Drug Screen. Data for the mec2-1 strain (AID 157); settings: S. cerevisiae mec2-1 strain, active compounds read high
In short: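 Growth inhibition is read against vehicle-treated controls after compound exposure of the mec2-1 yeast strain, which is defective in DNA damage repair or cell cycle control.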

[6] = NCI Yeast Anticancer Drug Screen. Data for the rad14 strain (AID 159);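 note: 0% = growth of vehicle-treated control cultures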; settings: S. cerevisiae rad14 strain growth inhibition, active compounds read high
In short: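 Growth inhibition vs vehicle controls; genetically altered yeast strain (DNA damage repair defect) treated with test compounds.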

[7] = NCI Yeast Anticancer Drug Screen. Data for the sgs1 mgt1 strain (AID 161);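 note: 0% = growth of cultures given vehicle only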; settings: S. cerevisiae sgs1 mgt1 strain, active compounds read high
In short: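 Growth of a repair-deficient yeast mutant was monitored after compound treatment and expressed as inhibition relative to vehicle-treated cultures.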

[8] = NCI Yeast Anticancer Drug Screen. Data for the CLN2oe strain (AID 163);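 note: 0% = growth of vehicle-only control cultures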; settings: S. cerevisiae CLN2oe strain, active compounds read high
In short: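 Compound-treated yeast; growth vs vehicle ctrl = % inhibition. Genetically altered strain (cell-cycle control).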

[9] = NCI Yeast Anticancer Drug Screen. Data for the cln2 rad14 strain (AID 165);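 note: 0% = growth equal to vehicle treated cultures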; settings: S. cerevisiae cln2 rad14 strain, active compounds read high
In short: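 Growth inhibition, relative to vehicle-treated controls, is the read-out. The test organism is a yeast strain with defined genetic alterations, cln2 rad14.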

[10] = NCI Yeast Anticancer Drug Screen. Data for the bub3 strain (AID 167); settings: S. cerevisiae bub3 mutant strain, active compounds read high
In short: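 Readout: yeast growth inhibition, expressed relative to vehicle-only wells. The test organism is a mutant strain from a panel with lesions in DNA repair or checkpoint genes.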

[11] = NCI Yeast Anticancer Drug Screen. Data for the sgs1 strain (AID 173);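 note: 0% = growth of vehicle-only control cultures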; settings: S. cerevisiae sgs1 mutant, active compounds read high
In short: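 Compounds applied to genetically altered yeast; growth compared with vehicle-treated cultures to give % inhibition.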

[12] = NCI Yeast Anticancer Drug Screen. Data for the mlh1 rad18 strain (AID 175); settings: S. cerevisiae mlh1 rad18 strain growth inhibition, active compounds read high
In short: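 Cells of a genetically altered yeast strain, deficient in DNA damage repair, were treated with compound. Their growth was then compared with that of vehicle-treated cultures to give inhibition.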

[13] = NCI Yeast Anticancer Drug Screen. Data for the rad18 strain (AID 177); settings: S. cerevisiae rad18 mutant growth inhibition, active compounds read high
In short: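 Compounds are applied to a repair-deficient yeast strain, and growth is compared with that of vehicle-treated cultures to give percent inhibition.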

[14] = NCI Yeast Anticancer Drug Screen. Data for the mgt1 strain (AID 153); settings: S. cerevisiae mgt1 mutant growth inhibition, active compounds read high
In short: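 Growth inhibition relative to vehicle controls was scored for the mgt1 yeast strain after compound exposure.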

[15] = at 5.0 µM (retest, dose inferred, filed as 0.5)
[16] = at 50.0 µM (retest, dose inferred, filed as 5.0)

Measured: growth inhibition

COC(=O)C(=O)c1c(-c2ccc(Cl)c(Cl)c2)[nH]c2[nH]n(-c3ccccc3)c(=O)c2c1=O
inactive: [1]; at 1.2 µM -2% | [1]; at 3.7 µM -5% | [1]; at 11.0 µM 37% | [1]; at 33.0 µM 55% | [1]; at 100.0 µM 61% | [2]; at 1.2 µM -1% | [2]; at 3.7 µM -3% | [2]; at 11.0 µM 24% | [2]; at 33.0 µM 54% | [2]; at 100.0 µM 55% | [3]; at 1.2 µM 2% | [3]; at 3.7 µM 0% | [3]; at 11.0 µM 24% | [3]; at 33.0 µM 56% | [4]; at 1.2 µM 0% | [4]; at 3.7 µM 27% | [4]; [15] -5% | [4]; at 11.0 µM 22% | [4]; at 33.0 µM 40% | [4]; at 100.0 µM 65% | [5]; at 1.2 µM -2% | [5]; at 3.7 µM -7% | [5]; [15] -7% | [5]; at 11.0 µM 40% | [5]; at 33.0 µM 57% | [5]; [16] 9% | [5]; at 100.0 µM 63% | [6]; at 1.2 µM -1% | [6]; at 3.7 µM -1% | [6]; at 11.0 µM 46% | [6]; at 33.0 µM 62% | [6]; at 100.0 µM 61% | [7]; [15] -3% | [7]; at 50.0 µM 43% | [8]; at 1.2 µM -6% | [8]; at 3.7 µM -13% | [8]; at 11.0 µM 64% | [8]; at 33.0 µM 64% | [8]; at 100.0 µM 58% | [9]; [15] -11% | [10]; at 1.2 µM -3% | [10]; at 3.7 µM -2% | [10]; [15] -38% | [10]; at 11.0 µM 51% | [10]; at 33.0 µM 54% | [10]; at 100.0 µM 55% | [11]; at 1.2 µM -1% | [11]; at 3.7 µM -1% | [11]; at 11.0 µM 60% | [11]; at 33.0 µM 61% | [11]; at 100.0 µM 65% | [12]; [15] -7% | [13]; at 1.2 µM -3% | [13]; at 3.7 µM -2% | [13]; at 11.0 µM 3% | [13]; at 33.0 µM 49%
active: [3]; at 100.0 µM 76% | [4]; [16] 85% | [4]; at 50.0 µM 93.1% | [5]; at 50.0 µM 82.8% | [7]; [16] 83% | [9]; [16] 81% | [9]; at 50.0 µM 87.5% | [10]; [16] 84% | [10]; at 50.0 µM 82.5% | [12]; [16] 80% | [12]; at 50.0 µM 94.5% | [13]; at 100.0 µM 77%

c1c[nH]c(CN2CCN(Cc3ncc[nH]3)CC2)n1
active: [1]; at 3.7 µM 72% | [1]; at 11.0 µM 96% | [1]; at 33.0 µM 97% | [1]; at 100.0 µM 98% | [2]; at 11.0 µM 97% | [2]; at 33.0 µM 98% | [2]; at 100.0 µM 99% | [3]; at 11.0 µM 92% | [3]; at 33.0 µM 97% | [3]; at 100.0 µM 98% | [14]; at 11.0 µM 96% | [14]; at 33.0 µM 97% | [14]; at 100.0 µM 99% | [5]; at 11.0 µM 94% | [5]; at 33.0 µM 98% | [5]; [16] 98% | [5]; at 50.0 µM 97.7% | [5]; at 100.0 µM 98%
inactive: [1]; at 1.2 µM 0% | [2]; at 1.2 µM -1% | [2]; at 3.7 µM 7% | [3]; at 1.2 µM -3% | [3]; at 3.7 µM 3% | [14]; at 1.2 µM -6% | [14]; at 3.7 µM 2% | [5]; at 1.2 µM -5% | [5]; at 3.7 µM -1% | [5]; [15] 26% | [6]; at 1.2 µM -4% | [6]; at 3.7 µM 18%
